Assay [1] is described as follows: qHTS assay for small molecules that induce genotoxicity in human embryonic kidney cells expressing luciferase-tagged ATAD5 - cell viability (AID 651634; calls by dose curve; further: nearly all actives have a fitted effect of over 25% in size). An outline of the steps:
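HEK293T cells expressing luciferase-tagged ATAD5 were exposed to compound or DMSO for 15.5 hr at 37C, 5% CO2. Viability was then read as live-cell protease activity by CellTiter-Fluor fluorescence after 30 min at 37C.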
On the technique in general: In qHTS, concentration-response curves come from the screen itself.

A short description of assay [2]: qHTS assay for small molecule disruptors of the mitochondrial membrane potential - cell viability (AID 720634; calls by dose curve;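 further: human HepG2 liver cancer cells; series mostly up to about 83 µM; nearly all actives have a fitted effect of over 20% in size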). In outline:
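HepG2 cells seeded overnight at 37 C, then exposed to compound or DMSO for 1 hr at 37 C, 5% CO2. m-MPI dye added, then CellTiter-Glo for 30 min at room temperature; viability read as ATP luminescence.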

A short description of assay [3]: qHTS assay to test for compound auto fluorescence at 535 nm (green) in HepG2 cells (AID 720675).
Assay [4] can be described thus: qHTS assay to test for compound auto fluorescence at 535 nm (green) in HEK293 cells (AID 720680).
Assay [5] can be described thus: qHTS assay to test for compound auto fluorescence at 460 nm (blue) in HEK293 cell free culture (AID 720681). An outline of the steps: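 Blue fluorescence (Ex 405/Em 460 nm, triamterene-equivalent) was read immediately after pin transfer of compound or DMSO into medium (DMEM, 10% FBS) without cells.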
Assay [6] is described as follows: qHTS assay to test for compound auto fluorescence at 535 nm (green) in HEK293 cell free culture (AID 720682). An outline of the steps:
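Green-channel intensity (Ex/Em 485/535 nm) was recorded from compound-treated wells containing only DMEM with 10% FBS. Fluorescein provided the equivalency standard.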

Assay [7] can be described thus: qHTS assay to test for compound auto fluorescence at 590 nm (red) in HEK293 cell free culture (AID 720683). An outline of the steps:
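Red-channel autofluorescence of compounds in culture medium (DMEM, 10% FBS), no cells, measured at 540/590 nm. Rose Bengal sodium is the reference fluorophore for equivalence.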

Assay [8] can be described thus: qHTS assay to test for compound auto fluorescence at 590 nm (red) in HepG2 cell free culture (AID 720684). An outline of the steps: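 Steps: dispense MEM/10% FBS medium, no cells; pin compound or DMSO vehicle; read red channel, Ex/Em 540/590 nm. Output given as Rose Bengal sodium equivalents.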
Assay [9] is described as follows: qHTS assay to test for compound auto fluorescence at 460 nm (blue) in HepG2 cell free culture (AID 720685). An outline of the steps: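 Compound (23 nL) or DMSO pinned into cell-free MEM with 10% FBS; blue fluorescence read at 405/460 nm excitation/emission, expressed as auto-fluorescence equivalency to triamterene.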
A short description of assay [10]: qHTS assay to identify small molecule antagonists of the androgen receptor (AR) signaling pathway using the MDA cell line - cell viability counter screen (AID 743041; further: nearly all actives have a fitted effect of over 45% in size). In outline: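 Cells were plated at 3,000 per well and left 5 h. Compounds in DMSO were then pinned in, followed by R1881. After 16 h at 37C, CellTiter-Fluor fluorescence gave viability.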
Assay [11] has as its system thyroid hormone receptor (rat, GH3 cells). The experiment in a line: qHTS assay to identify small molecule agonists of the thyroid receptor (TR) signaling pathway (AID 743066; calls by dose curve).
Assay [12] in a line: qHTS assay to identify small molecule antagonists of the estrogen receptor alpha (ER-alpha) signaling pathway - cell viability counter screen (AID 743074; calls by dose curve;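 further: HEK293 cells carrying ER-alpha-UAS-bla reporter stimulated with 17beta-estradiol; nearly all actives have a fitted effect of over 45% in size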).
Assay [13] in a line: qHTS assay to identify small molecule antagonists of the estrogen receptor alpha (ER-alpha) signaling pathway using the BG1 cell line - cell viability counter screen (AID 743081).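 Further: compound given together with 17beta-estradiol as the ER stimulus; series mostly up to about 70 µM; nearly all actives have a fitted effect of over 45% in size.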
The target in assay [14] is Aromatase (Homo sapiens) (UniProt P11511). Briefly: qHTS assay to identify aromatase inhibitors (AID 743083). Further: series mostly up to about 70 µM; nearly all actives have a fitted effect of over 55% in size.
Assay [15] is described as follows: qHTS assay to identify aromatase inhibitors - cell viability counter screen (AID 743084).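 Further: cells stimulated with testosterone during compound exposure; nearly all actives have a fitted effect of over 55% in size.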
Assay [16] concerns the target Aryl hydrocarbon receptor (Homo sapiens) (UniProt P35869). Briefly: qHTS assay to identify small molecule that activate the aryl hydrocarbon receptor (AhR) signaling pathway (AID 743085). Further: nearly all actives have a fitted effect of over 15% in size. Further: potency means the concentration at half of the fitted maximal effect.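 On activation: HG2L7.5c1 human HepG2 liver cells with stably integrated DRE-driven firefly reporter; series mostly up to about 70 µM.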 In outline:
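AhR agonist activity is inferred from enhanced light output of a DRE-controlled firefly luciferase reporter in HepG2 cells, measured with ONE-Glo following 24 h treatment at 37C.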

Assay [17] in a line: qHTS assay to identify small molecule that activate the aryl hydrocarbon receptor (AhR) signaling pathway - cell viability counter screen (AID 743086).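 Further: HepG2 liver cells carrying the AhR DRE luciferase reporter; series mostly up to about 70 µM; nearly all actives have a fitted effect of over 45% in size.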 An outline of the steps:
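Cytotoxicity counter screen: CellTiter-Fluor signal (30 min, 37 C) in 4000 HepG2 cells/well carrying the DRE-luciferase reporter, following 24 h compound exposure at 37 C.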

The nature of assay [18]: qHTS assay to identify small molecule phospholipidosis (PLD) inducers (AID 1259344; active means well fitted curve in the direction sought with a large enough effect; an effect the other way counts as inactive or inconclusive). In outline: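 Phospholipidosis is scored by imaging LipidTOX-stained pits in HepG2 cells exposed to compound for 24 h at 37 C; pit counts and integrated intensities per well and per cell serve as outputs.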
Assay [19] deals with Nuclear receptor subfamily 1 group I member 2 (Rattus norvegicus) (UniProt Q9R1A7). Briefly: Rat pregnane X receptor (rPXR) activation by small molecules, qHTS assay (AID 1346983). Further: nearly all actives have a fitted effect of over 20% in size. The following applies: rPXR luciferase reporter cells, One-Glo luminescence, 24 h; max activation: stronger effect = higher value. In outline:
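Luminescent readout (One-Glo luciferase, 30 min room temperature) followed 24 hr compound treatment at 37 C of rPXR cells plated 2,000 per well and preincubated 5hr; qHTS format with compounds delivered in DMSO.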

Assay [20] can be described thus: qHTS assay to test for compound auto fluorescence at 535 nm (green) in HepG2 cell free culture (AID 720686).

The results in this text go back to PubChem BioAssay (Tox21).

SMILES strings stand for the structures. Several values for one entry are separate records, joined by “and”; a condition that tells them apart may be missing. Equal entries are not always repeated. Results filed as inconclusive are left out. A structure can be active in one record and inactive in another. Activity calls are given as the source filed them. Unless noted, the call rests on the fitted dose curve; in most records, active means well fitted curve in the direction sought with a large enough effect in the repeat runs; inconclusive means weak or mixed curves; inactive means no such curve, though single readings can be large; an effect the other way counts as inactive or inconclusive.
On the % scale 0 is the no-effect control and ±100 the full control effect.

Chain of Aromatase (Homo sapiens) (P11511 whole entry, looked up): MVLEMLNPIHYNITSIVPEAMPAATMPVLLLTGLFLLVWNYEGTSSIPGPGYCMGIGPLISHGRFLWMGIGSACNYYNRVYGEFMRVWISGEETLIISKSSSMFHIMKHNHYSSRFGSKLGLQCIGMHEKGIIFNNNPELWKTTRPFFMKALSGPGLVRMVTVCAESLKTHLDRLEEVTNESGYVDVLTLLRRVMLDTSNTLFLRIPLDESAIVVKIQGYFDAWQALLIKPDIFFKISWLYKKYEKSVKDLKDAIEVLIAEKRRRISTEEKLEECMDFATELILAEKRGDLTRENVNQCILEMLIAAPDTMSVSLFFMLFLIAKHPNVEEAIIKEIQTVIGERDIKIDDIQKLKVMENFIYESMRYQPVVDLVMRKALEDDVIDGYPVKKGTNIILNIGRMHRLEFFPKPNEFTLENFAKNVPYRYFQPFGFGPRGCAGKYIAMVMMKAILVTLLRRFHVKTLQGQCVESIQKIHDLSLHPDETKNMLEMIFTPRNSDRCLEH
Chain of Nuclear receptor subfamily 1 group I member 2 (Rattus norvegicus) (Q9R1A7 whole entry, looked up): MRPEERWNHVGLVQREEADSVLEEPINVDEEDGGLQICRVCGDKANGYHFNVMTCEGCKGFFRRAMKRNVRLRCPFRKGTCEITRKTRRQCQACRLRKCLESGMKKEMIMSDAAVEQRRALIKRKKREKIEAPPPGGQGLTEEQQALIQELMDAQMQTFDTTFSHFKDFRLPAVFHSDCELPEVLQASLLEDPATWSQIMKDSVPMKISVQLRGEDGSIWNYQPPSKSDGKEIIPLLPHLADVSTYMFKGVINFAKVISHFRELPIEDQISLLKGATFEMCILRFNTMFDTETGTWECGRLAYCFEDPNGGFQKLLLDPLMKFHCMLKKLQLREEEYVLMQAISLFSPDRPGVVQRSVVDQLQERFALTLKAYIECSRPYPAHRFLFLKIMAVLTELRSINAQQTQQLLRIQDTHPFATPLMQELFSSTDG
Chain of Aryl hydrocarbon receptor (Homo sapiens) (P35869 whole entry, looked up): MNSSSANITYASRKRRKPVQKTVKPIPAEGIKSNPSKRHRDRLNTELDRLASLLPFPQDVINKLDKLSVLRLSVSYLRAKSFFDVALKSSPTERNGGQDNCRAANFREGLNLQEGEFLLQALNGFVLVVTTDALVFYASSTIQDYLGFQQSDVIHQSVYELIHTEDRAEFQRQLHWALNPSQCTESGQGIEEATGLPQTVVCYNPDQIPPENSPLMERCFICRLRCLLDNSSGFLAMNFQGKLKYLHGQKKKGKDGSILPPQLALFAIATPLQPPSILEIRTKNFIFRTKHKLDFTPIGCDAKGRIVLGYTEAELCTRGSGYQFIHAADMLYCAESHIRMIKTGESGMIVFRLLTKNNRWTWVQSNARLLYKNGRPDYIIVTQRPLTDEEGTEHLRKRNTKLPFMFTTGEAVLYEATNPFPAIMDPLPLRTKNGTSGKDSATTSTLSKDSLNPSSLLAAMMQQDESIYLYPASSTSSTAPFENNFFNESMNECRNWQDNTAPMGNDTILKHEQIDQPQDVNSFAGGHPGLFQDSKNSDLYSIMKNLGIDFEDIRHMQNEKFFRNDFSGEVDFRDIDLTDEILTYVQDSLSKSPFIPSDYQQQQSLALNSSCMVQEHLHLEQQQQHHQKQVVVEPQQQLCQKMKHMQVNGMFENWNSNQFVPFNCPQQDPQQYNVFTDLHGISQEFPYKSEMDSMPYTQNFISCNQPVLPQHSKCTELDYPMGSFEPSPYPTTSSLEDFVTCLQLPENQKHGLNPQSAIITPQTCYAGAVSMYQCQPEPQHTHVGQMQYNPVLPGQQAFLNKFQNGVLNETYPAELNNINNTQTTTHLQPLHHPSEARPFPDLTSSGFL

Consider `CC(=O)OO`, for which the Potency entry in assay [1], in assay [2], in assay [3], in assay [4], in assay [5] and in [6] was “inactive” throughout. The Potency result in assay [9], in [10], in [11], in [12], in assay [13] and in [14] was “inactive” each time. For the same compound, the Potency result in assay [15], in [16], in assay [17] and in assay [18] was “inactive” each time. Further, the result in [7] and in assay [8] was inactive. Also, the max activation in assay [19] was -0.773% (inactive).

With `CCC(N)Cc1c[nH]c2ccccc12` (stereo unspecified), the Potency entry in [1], in assay [2], in assay [3], in [4], in assay [5] and in assay [6] was “inactive” throughout. For the same compound, the Potency entry in assay [9], in assay [10], in [11], in assay [12], in assay [14] and in [15] was “inactive” each time. In addition, the Potency entry in assay [17] and in [18] was “inactive” in each case. Further, the result in assay [7] and in [8] was inactive. The Potency entry in assay [16] is “inactive and 30.7 µM (active)”. Moreover, in assay [19], the max activation was -0.551% (inactive).

Consider `c1csc(C2(N3CCCCC3)CCCCC2)c1`, for which the Potency result in [1], in [2], in assay [3], in assay [4], in assay [5] and in assay [6] was “inactive” in each case. Moreover, the Potency entry in assay [9], in assay [20], in assay [10], in assay [11], in assay [12] and in assay [13] was “inactive” in each case. Besides, the Potency result in assay [14], in [15], in assay [16], in [17] and in assay [18] was “inactive” in each case. For the same compound, the result in assay [7] and in [8] was inactive. In addition, in [19], the max activation was -0.931% (inactive).

As for `C=CC[C@]1(O)CC[C@H]2[C@@H]3CCC4=CCCC[C@@H]4[C@H]3CC[C@@]21C`, the Potency result in assay [1], in [2], in assay [3], in [4], in assay [5] and in [6] was “inactive” throughout. Further, the Potency result in assay [9], in assay [20], in [10], in assay [12], in assay [13] and in [15] was “inactive” throughout. The Potency result in assay [16], in assay [17] and in [18] was “inactive” throughout. In addition, the outcome in [7] and in assay [8] was inactive. Also, in assay [19], the max activation is 1.23% (inactive).

`CNc1ccc(C(=O)CC(O)CCC(C)C2OC(=O)CC(O)CC(=O)CC(O)CC(O)CC(O)CC(O)CC3(O)CC(O)C(C(=O)OC)C(CC(O[C@@H]4O[C@H](C)[C@@H](O)[C@H](N)[C@@H]4O)/C=C/C=C/C=C/C=C/C=C/C=C/C=C/C2C)O3)cc1` (stereo partly specified): the Potency result in assay [1], in assay [2], in [3], in assay [4], in assay [5] and in assay [6] was “inactive” in each case. Moreover, the Potency entry in assay [9], in assay [20], in [10], in assay [11], in assay [12] and in assay [13] was “inactive” each time. Moreover, the Potency entry in [14], in assay [15], in [16], in [17] and in assay [18] was “inactive” in each case. For the same compound, the compound was called inactive in [7] and in [8]. Moreover, the max activation in assay [19] was -1.47% (inactive).

For `COC([CH2][Hg])CNC(=O)c1ccccc1OCC(=O)O` (stereo unspecified), the Potency result in assay [2], in assay [3], in assay [4], in assay [5], in assay [6] and in assay [9] was “inactive” throughout. In addition, the Potency entry in [20], in assay [10], in assay [12], in assay [13], in [14] and in assay [15] was “inactive” throughout. Further, the Potency entry in assay [17] and in assay [18] was “inactive” throughout. Further, the compound was called inactive in [7] and in assay [8]. The max activation in assay [19] is 7.87% (inactive).

For the compound `CCCCCCC(=O)O[C@H]1CC[C@H]2[C@@H]3CC[C@H]4CC(=O)C=C(C)[C@]4(C)[C@H]3CC[C@]12C`, the Potency entry in assay [1], in [2], in assay [3], in assay [4], in assay [5] and in [6] was “inactive” in each case. Besides, the Potency entry in assay [9], in assay [20], in assay [10], in assay [11], in assay [13] and in assay [14] was “inactive” in each case. Moreover, the Potency result in [15], in [16], in assay [17] and in [18] was “inactive” throughout. The result in [7] and in [8] was inactive. Also, the max activation in [19] was -2.7% (inactive).
